From PubChem BioAssay
A selection: hits, their analogues and other compounds. The true share with any hit is near 19%.
HT1080 IDH1KD tx: toxicity to HT-1080 IDH1 knockdown cells (counter line) | HT-1080 IDH1 knockdown viability, ATP luminescence, 48 h | Potency, µM (top dose mostly 46.1 µM), most hits filed as cytotoxic | hit rate 2% among 360,000
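HT-1080-IDH1KD cells (IDH1 knocked down), 750/well in RPMI with 5% FBS, treated with compound 48 h at 37 degrees C. Viability by CellTiter-Glo luminescence, normalised to DMSO and no-cell wells; concentration-response curves classed.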
DT40 TDP1 no CPT: qHTS for Inhibitors of human tyrosyl-DNA phosphodiesterase 1 (TDP1): qHTS in cells in absence of CPT; DT40 Tdp1-/- hTDP1 cells, no CPT, ATP luminescence, 48 h; Potency, µM (highest dose often 46.2 µM), actives largely listed as inhibitors; hit rate 15% among 420,000; note: nearly all actives have a fitted effect of over 55% in size
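Cells were dispensed at 400 per well, compounds added by pin tool, plates incubated ≥48 hr at 37 °C, then CellTiter-Glo added for 30 min at room temperature before luminescence reading. Line: DT40 Tdp1-/- complemented with hTDP1; camptothecin omitted.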
DT40 TDP1 CPT: DT40-hTDP1 cell growth loss with CPT; chicken DT40 Tdp1-/-;hTDP1 cells + 20 nM CPT, ATP luminescence, 48 h; Potency, µM (top dose mostly 46.2 µM), usual class: inhibitors; hit rate 12% among 420,000; AID 686979; note: nearly all actives have a fitted effect of over 55% in size
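Chicken DT40 Tdp1-/- cells stably complemented with human TDP1 were seeded at 400 cells/well in medium containing 20 nM camptothecin, exposed to pin-transferred compounds, and grown at 37 °C for at least 48 hr. Viability was read as ATP luminescence.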
HT1080NT lethal: kills 2HG-producing HT-1080-NT fibrosarcoma cells. HT-1080-NT fibrosarcoma viability, CellTiter-Glo ATP luminescence, 48 h. Potency, µM (doses to about 46.1 µM), most hits filed as cytotoxic. hit rate 1.6% among 360,000. AID 686970;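 note: NT is the 2HG producing partner of a matched IDH1 knockdown line; nearly all actives have a fitted effect of over 55% in size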
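A 48-hour cytotoxicity screen used HT-1080-NT cells plated 2 hours before compound delivery. ATP-based CellTiter-Glo luminescence measured viability, normalized to DMSO and no-cell controls.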
IL1B secr inh: inflammasome signaling inhibition, IL-1 beta readout | hit rate 4.7% among 360,000 | activity change, % at 57.5 µM | THP-1 LPS/ATP IL-1B secretion, AlphaLISA, 16 h; active compounds read low; in the data active = activity change below about -50%; inconclusive = mostly about -30% to -49%
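Secreted IL-1B measured by AlphaLISA bead assay after 16 h compound exposure of THP-1 cells; compounds (final up to 57.5 uM) added 1 h before LPS (250 ng/mL) and ATP (1.25 mM) stimulation; lower signal means less secretion.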
Numbers stand for hits. Unless noted, calls come from the whole dose curve; as a rule, active = well fitted curve in the direction sought with a large enough effect; inconclusive = small, poorly fitted or top-dose-only effect, or another doubt; inactive = no such curve, though single readings can be large; an effect the other way counts as inactive or inconclusive.

How did CCOC(=O)c1cnc2ccccc2c1Nc1cccc(OC)c1 do in these assays?
DT40 TDP1 no CPT: 16.4µM; DT40 TDP1 CPT: inconclusive

What do the screens show for `CCCOc1ccccc1NC(=O)c1c(-c2ccccc2)noc1C`?
HT1080 IDH1KD tx: inactive; DT40 TDP1 no CPT: 8.2µM; DT40 TDP1 CPT: inconclusive; HT1080NT lethal: inactive; IL1B secr inh: inactive

How did Cc1cccc(CNc2ncncc2-c2cccnc2)c1 do in these assays?
DT40 TDP1 no CPT: inactive; DT40 TDP1 CPT: inactive

Results for CC1C(=O)N2CCCc3cc(NC(=O)C(=O)NCCc4ccc(F)cc4)cc1c32 (configuration not stated) ?
HT1080 IDH1KD tx: 21µM; DT40 TDP1 no CPT: inconclusive; DT40 TDP1 CPT: inconclusive; HT1080NT lethal: 18µM; IL1B secr inh: inactive

How did COc1ccc(NC(=O)CN2C(=O)C(C)Oc3ccccc32)cc1OC (configuration not stated) do in these assays?
HT1080 IDH1KD tx: inactive; DT40 TDP1 no CPT: inconclusive; DT40 TDP1 CPT: inactive; HT1080NT lethal: inactive; IL1B secr inh: inactive

How did Cc1ccc(NC(=O)Cn2c(=O)ccc3cc(S(=O)(=O)N4CCCC4)ccc32)cc1C do in these assays?
DT40 TDP1 no CPT: inactive; DT40 TDP1 CPT: inactive

What do the screens show for `CC(C)CC1C(=O)N(Cc2cn(CCC3OCCO3)nn2)CCS(=O)(=O)N1Cc1ccc(-c2ccc(F)cc2)cc1` (configuration not stated)?
HT1080 IDH1KD tx: inconclusive; DT40 TDP1 no CPT: 23.1µM; DT40 TDP1 CPT: inconclusive; HT1080NT lethal: inconclusive; IL1B secr inh: inactive

How did COc1ccc(S(=O)(=O)Nc2ccc(Cc3ccncc3)cc2)cc1OC do in these assays?
HT1080 IDH1KD tx: inactive; DT40 TDP1 no CPT: 15µM; DT40 TDP1 CPT: 12µM; HT1080NT lethal: inactive; IL1B secr inh: inconclusive

How did Cc1ccn2c(Nc3ccc4c(c3)OCO4)c(-c3ccc(O)cc3)nc2c1 do in these assays?
HT1080 IDH1KD tx: inactive; DT40 TDP1 no CPT: inconclusive; DT40 TDP1 CPT: 23µM; HT1080NT lethal: inactive; IL1B secr inh: inactive

Results for COc1cccc(CNC(=O)C2CCN(c3cnccn3)CC2)c1 ?
HT1080 IDH1KD tx: inactive; DT40 TDP1 no CPT: inactive; DT40 TDP1 CPT: inactive; HT1080NT lethal: inactive; IL1B secr inh: inactive

How did O=C(N/N=C/c1cc(Br)ccc1O)c1cccc(N2CCCC2=O)c1 do in these assays?
HT1080 IDH1KD tx: inconclusive; DT40 TDP1 no CPT: 4.6µM; DT40 TDP1 CPT: 1.6µM; HT1080NT lethal: inconclusive; IL1B secr inh: inactive

How did COc1ccc2c(CNCc3cccs3)c(C(=O)O)n(Cc3ccccc3)c2c1 do in these assays?
DT40 TDP1 no CPT: inconclusive; DT40 TDP1 CPT: inactive

How did CCOc1ccc(C2OC34CCCCC3C(C#N)(C#N)C2(C#N)C(=N)O4)cc1OC (configuration not stated) do in these assays?
HT1080 IDH1KD tx: inactive; DT40 TDP1 no CPT: 16µM; DT40 TDP1 CPT: 13µM; HT1080NT lethal: inactive; IL1B secr inh: inactive

What do the screens show for `O=C(CN1C(=O)COc2ccccc21)NCCCN1CCOCC1`?
HT1080 IDH1KD tx: inactive; DT40 TDP1 no CPT: inactive; DT40 TDP1 CPT: inactive; HT1080NT lethal: inactive; IL1B secr inh: inactive

Results for COc1cc(/C=C/CNC[C@H]2O[C@@H](n3cnc4c(N)ncnc43)[C@H](O)[C@@H]2O)ccc1O ?
HT1080 IDH1KD tx: inactive; DT40 TDP1 no CPT: 13µM; DT40 TDP1 CPT: inactive; HT1080NT lethal: inactive; IL1B secr inh: inactive

Results for C=C1CC(C(=O)N/N=C/c2ccccc2)C1 ?
HT1080 IDH1KD tx: inactive; DT40 TDP1 no CPT: inactive; DT40 TDP1 CPT: inactive; HT1080NT lethal: inactive; IL1B secr inh: inactive

Results for COc1cc2c(cc1OC)C(=O)C(c1ccc3c(c1)OCO3)CC2 (configuration not stated) ?
HT1080 IDH1KD tx: inactive; DT40 TDP1 no CPT: inconclusive; DT40 TDP1 CPT: inconclusive; HT1080NT lethal: inactive; IL1B secr inh: inactive

What do the screens show for `CCOc1ccc(NC(=O)Nc2nnc(CC)s2)cc1`?
HT1080 IDH1KD tx: inactive; DT40 TDP1 no CPT: inactive; DT40 TDP1 CPT: inactive; HT1080NT lethal: inactive; IL1B secr inh: inactive

How did Cc1ccc(-c2c(C(=O)NNC(=S)NCC3CCCO3)csc2C)cc1 (configuration not stated) do in these assays?
HT1080 IDH1KD tx: inactive; DT40 TDP1 no CPT: 0.46µM; DT40 TDP1 CPT: inconclusive; HT1080NT lethal: inactive; IL1B secr inh: inactive

What do the screens show for `COc1cc(NC(=O)C2=CC(c3cccs3)=NS(=O)(=O)N2C)cc(OC)c1OC`?
HT1080 IDH1KD tx: inactive; DT40 TDP1 no CPT: inconclusive; DT40 TDP1 CPT: inconclusive; HT1080NT lethal: inactive; IL1B secr inh: inactive

How did CN(C)c1ncnc2c1ncn2[C@H]1CN(Cc2cccnc2)C[C@@H](CO)O1 do in these assays?
HT1080 IDH1KD tx: inactive; DT40 TDP1 no CPT: inactive; DT40 TDP1 CPT: inactive; HT1080NT lethal: inactive; IL1B secr inh: inactive

Results for O=C(CSc1ncc2c(n1)-c1ccc(Cl)cc1N(Cc1ccccc1)S2(=O)=O)Nc1ccc(F)c(F)c1 ?
DT40 TDP1 no CPT: 18µM; DT40 TDP1 CPT: 23µM

What do the screens show for `COc1ccc(-c2c(C#N)c(N)nc3c2CCCC3)cc1OC`?
HT1080 IDH1KD tx: inactive; DT40 TDP1 no CPT: inactive; DT40 TDP1 CPT: inactive; HT1080NT lethal: inactive; IL1B secr inh: inactive

Results for Cc1onc(-c2ccccc2)c1C(=O)Nc1nnc(C(C)C)s1 ?
HT1080 IDH1KD tx: inactive; DT40 TDP1 no CPT: inactive; DT40 TDP1 CPT: inactive; HT1080NT lethal: inactive; IL1B secr inh: inactive

Results for CCOC(=O)C1=CCN(S(=O)(=O)c2ccccc2)C1c1ccc(Cl)cc1 (configuration not stated) ?
HT1080 IDH1KD tx: inactive; DT40 TDP1 no CPT: inconclusive; DT40 TDP1 CPT: inactive; HT1080NT lethal: inactive; IL1B secr inh: inactive

How did Fc1ccccc1N1CCN(c2c3c(nc4nncn24)CCC3)CC1 do in these assays?
DT40 TDP1 no CPT: 21µM; DT40 TDP1 CPT: inconclusive
